# Screening data: PubChem, Bradner/Qi Labs at DFCI
# CBX7 AlphaScr = CBX7 inhibition, primary AlphaScreen; O95931; AlphaScreen His6-CBX7 / biotin-H3K27me3 peptide binding; hits give low values; normalised signal (fraction of DMSO) (test concentration not listed); 66,000 compounds, 1.1% hits; AID 1224903; in the data active means normalised signal below about 0.5
# Target sequence (O95931 whole entry, looked up): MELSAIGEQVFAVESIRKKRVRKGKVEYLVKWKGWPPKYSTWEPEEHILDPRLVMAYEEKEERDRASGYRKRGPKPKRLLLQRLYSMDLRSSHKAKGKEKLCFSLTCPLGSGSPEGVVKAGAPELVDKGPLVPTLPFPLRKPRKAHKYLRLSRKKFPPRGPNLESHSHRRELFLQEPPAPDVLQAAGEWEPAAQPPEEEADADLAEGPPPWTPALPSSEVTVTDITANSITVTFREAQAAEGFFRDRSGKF
# An asterisk follows results filed as active. Many of the other results were omitted from the sample, so hits are more common in it than they were.
SMILES,CBX7 AlphaScr
O=C(Cn1ncc2ccsc2c1=O)NCc1ccc(F)cc1,0.95
Cn1c2c(c3ccccc31)CCc1nonc1-2,1
CCOC(=O)c1cnc2c(C)cc(Cl)cc2c1Nc1ccc(N(C)C)cc1,0.83
OC(COc1ccc(Br)cc1)Cn1cnc2ccccc21 (stereo unspecified),0.59
Fc1ccc(Nc2c(-c3ccccn3)nc3ccc(Cl)cn23)cc1,0.86
CCCNC(=O)C1CCCN(c2nc3ccc(OCC)cc3s2)C1 (stereo unspecified),0.96
COc1ccc(-c2noc(-c3ccc(Br)cc3)n2)cc1OC,1.3
CC(C)c1ccc(Nc2c(-c3ccc(F)cc3)nc3cnccn23)cc1,1.2
C=C(C)Cn1c(CNC(=O)c2ccccc2)nc2ccccc21,1.2
CC1=Nc2cc(C(=O)NCCCN3CCCC3=O)ccc2Sc2ccc(Cl)cc21,0.93
Cc1onc(-c2ccccc2)c1C(=O)NCCc1ccc(F)cc1,1
COc1cccc(NC(=O)CSc2nnc(Cc3cc(=O)[nH]c(=O)[nH]3)n2-c2cccc(C)c2)c1,1
COc1ccccc1Nc1cccc2nonc12,2.2
COCCNC(=O)CN1CCCN(Cc2ccc(F)cc2Cl)C1=O,0.93
O=C(CCCn1c(=O)[nH]c2ccccc2c1=O)NCC1CCCO1 (stereo unspecified),1.1
COc1cc(NC(=O)CCc2c(C)nc3cc(-c4ccc(Cl)cc4)nn3c2C)cc(OC)c1,1.1
O=C(CSCc1ccccc1)Nc1nnc(Cc2ccccc2)s1,1
CC1(C)CC(Cc2ccccc2)(C(CN)CO)CCO1 (stereo unspecified),0.94
Cc1ccc(-c2cc(-c3ccc(F)cc3)n3ncnc3n2)cc1,0.86
O=S(=O)(Nc1nccs1)c1ccc(Nc2nnc(-c3ccccc3)c3ccccc23)cc1,0.046*
CCn1c2c(c3cc(C4CCCCC4)ccc31)CCCC2O (stereo unspecified),0.47*
O=C(CSCc1cnn(-c2ccccc2)c1-n1cccc1)Nc1ccccc1Cl,1.1
Cc1c(C(=O)NCCc2ccc(Cl)cc2)oc2ccc(S(=O)(=O)N3CCCCCC3)cc12,0.93
CCOC(C#CCN(CC)CC)(c1ccccc1)c1ccccc1,0.98
O=C(c1ccc2c(c1)N(Cc1ccccc1)CCS2)N1CCc2ccccc21,0.81
SMILES,CBX7 AlphaScr
COC(=O)c1c(NC(=O)COc2cccc(C(F)(F)F)c2)sc(C)c1C,1.3
COc1ccc(-n2ccnc2SCC(=O)Nc2ccccc2OC)cc1,0.66
Cc1ccc(CNC(=O)CN2C(=O)CSc3ncccc32)cc1,1
CN(CCNC(=O)c1csc2c1CCCCC2)C1CCCCC1,0.96
Cc1cc(C)c(NC(=O)C(C(C)C)N2C(=O)c3ccccc3C2=O)c(C)c1 (stereo unspecified),0.9
Cc1ccc(C)c(NC(=O)C2CCN(S(=O)(=O)c3cnc[nH]3)CC2)c1,1
C=CCN(CC=C)S(=O)(=O)c1ccc(C(=O)Nc2nnc(COC)o2)cc1,0.069*
Cc1c(C(=O)c2ccccc2)nnn1-c1nonc1N,1
N#Cc1nc(COc2ccccc2)oc1N1CCCCCC1,0.46*
Cc1cccc(Cn2c(SCc3ccccc3F)nc3ccncc32)c1,1
C=CCn1c(SCC(=O)Nc2ccccc2)nnc1-c1cccnc1,1
COc1cc(OC)cc(-c2nnc(NC(=O)c3ccc(S(=O)(=O)N(C)C)cc3)o2)c1,0.73
O=C(Nc1ccc2[nH]c(=O)[nH]c2c1)c1ncn[nH]1,0.39*
Cc1nc2c(C(=O)NC3CCC(C)CC3)c[nH]n2c(=O)c1Cc1ccccc1F (stereo unspecified),1.1
Clc1ccc(C(c2ccc(Cl)cc2)N2CCN(CCCc3c[nH]c4ccccc34)CC2)cc1,0.6
COc1ccc(-c2nnc(Nc3cccc(O)c3)c3ccccc23)cc1,0.43*
CCOc1ccc(OCCSc2nc3ccccc3n2CCOc2ccccc2F)cc1,0.94
COc1ccc(-c2cc3nc(C)c(CCC(=O)NCC4CCN(CC(C)C)C4)c(C)n3n2)c(OC)c1 (stereo unspecified),1.4
Cc1ccc(NC(=O)C2C3C=CC4(CNC(=O)C(c5ccc(F)cc5)N(Cc5ccccc5F)C(=O)C24)O3)cc1 (stereo unspecified),0.82
Cc1ccc(-c2noc(COc3cc(C)cc(C)c3)n2)cc1,1.2
O=C(Cc1cn(Cc2cccc(Cl)c2)c2ccccc12)NC1CCCCC1,1
CCCCNC(=O)c1ccc2c(c1)N=C(CC)c1cc(Cl)ccc1S2,1.2
Fc1ccccc1-c1nc(Nc2c(F)cccc2F)c2ccccc2n1,0.58
N#CCCN(CCC#N)S(=O)(=O)c1ccc(C(=O)Nc2nnc(C3CC3)o2)cc1,0.0021*
CN(C)CC(=O)Nc1c2c(nc3c1CCC3)CCCC2,0.23*
SMILES,CBX7 AlphaScr
CCc1nnc(NC(=O)c2ccc(S(=O)(=O)N3CCCCCC3)cc2)o1,0.043*
NC(=O)CSc1nnc2c(n1)[nH]c1ccccc12,1
Cc1ccc(NCC(O)Cn2c3c(c4cc(C)ccc42)CCCC3)cc1 (stereo unspecified),0.6
CC1=Nc2cc(C(=O)NCc3ccccn3)ccc2Sc2ccc(Cl)cc21,0.8
Cc1ccc([N+](=O)[O-])cc1-c1[nH]c(-c2ccccc2F)nc1-c1ccccc1,0.47*
O=C(Nc1nc(N2C(=O)c3ccccc3C2=O)n(-c2ccccc2)n1)c1ccc(F)cc1,0.09*
CC(C)NC(=O)c1ccc2c(c1)N(Cc1ccc(Cl)cc1)C(=O)c1ccccc1S2,0.97
Cc1ccc(CNC(=O)c2cnn3c(C(F)(F)F)cc(-c4cccs4)nc23)cc1,1
COc1ccc(CCNc2nc(C)nc3sc(C)c(C)c23)cc1OC,1
COC(=O)c1c[nH]n2c(NC3CCCCCC3)c(-c3ccc(OC)cc3)nc12,0.34*
Cc1ccc(NC(=O)CCc2nnc3ccc(NCCCN4CCCC4=O)nn23)cc1,1.1
COc1ccc(-c2nnc(NC(=O)c3ccc(S(=O)(=O)N4CCCCC4)cc3)o2)c(OC)c1,0.88
CCOC(=O)c1cccc(NC(=O)CCNS(=O)(=O)c2ccc3c(c2)CCC(=O)N3)c1,1.1
COc1cccc(-n2c(-c3ccc(C)cc3)cc3c2CC(C)(C)CC3=O)c1,0.35*
Brc1ccc(-c2nc(-c3ccccc3)c(-c3ccc(Sc4ccccc4)cc3)[nH]2)cc1,0.86
OC(COc1ccccc1Cl)Cn1cnc2ccccc21 (stereo unspecified),0.25*
CC(C)NCC(=O)Nc1c2c(nc3c1CCC3)CCCC2,0.52
COc1ccccc1Nc1nc(-c2ccncc2)nc2ccccc12,0.33*
Cc1ccc(Nc2c(-c3ccccc3)nc3ccc(C)cn23)cc1,1.2
CCC(C)NC(=O)CC(C(=O)N1CCc2ccccc21)n1ccnc1 (stereo unspecified),1
COCCNC(=O)c1nnc(Cc2ccc(Cl)cc2)o1,1.2
CC(=O)N1CCc2cc(S(=O)(=O)NC(C(=O)N3CCCC(C)C3)C(C)C)ccc21 (stereo unspecified),0.87
COc1ccc(NC(=O)CC2Sc3ccccc3NC2=O)cc1OC (stereo unspecified),0.98
Fc1ccc(C(c2ccc(F)cc2)N2CCN(CCCc3c[nH]c4ccccc34)CC2)cc1,0.49*
COc1ccc(NS(=O)(=O)c2ccc3c(c2)CCN3C(=O)CCC(=O)O)cc1,0.96
